# The full list was thinned out, with hits kept by preference.
# ROMK mod = modulators of human ROMK potassium channel. P48048. Tet-inducible ROMK, thallium flux fluorescence; actives lie on both sides. B-score at 10 µM. hit rate 2% among 130,000. AID 1918;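 active means signal ratio slope over the read window, or its plate-corrected B-score, at least 3 SD from the plate mean, either direction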;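 further: B-score of the F/F0 ratio slope over 7 to 12 s after thallium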
# Target sequence (P48048 whole entry, looked up): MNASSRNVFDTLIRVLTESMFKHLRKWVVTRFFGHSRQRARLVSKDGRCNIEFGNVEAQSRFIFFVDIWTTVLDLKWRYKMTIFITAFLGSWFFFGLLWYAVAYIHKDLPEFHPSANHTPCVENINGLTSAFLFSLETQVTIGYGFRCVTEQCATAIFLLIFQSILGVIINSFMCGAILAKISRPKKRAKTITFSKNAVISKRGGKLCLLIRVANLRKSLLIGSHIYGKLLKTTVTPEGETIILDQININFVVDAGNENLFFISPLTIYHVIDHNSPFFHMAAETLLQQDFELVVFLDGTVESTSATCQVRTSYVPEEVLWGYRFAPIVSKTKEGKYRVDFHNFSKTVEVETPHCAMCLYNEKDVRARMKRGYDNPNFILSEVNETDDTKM
# TbHK1 inh = T. brucei hexokinase 1 inhibition | recombinant TbHK1, G6PDH-coupled NADH A340 | inhibition, % at 10 µM | hit rate 0.11% among 220,000 | AID 1430;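 active means inhibition of 50% or more in the single-dose primary screen; inactive means inhibition below 50%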
# Insulin prom inh = TRM-6 insulin promoter activity inhibition; TRM-6 cells (human fetal islet line), insulin promoter-eGFP reporter, imaging; reporter expression induced with tamoxifen; inhibition, % at 2 µM; hit rate 0.9% among 130,000;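 active means inhibition above the mean plus 3 SD, with well images judged a real hit on visual review, cut at about 60% in these data, passing the limit was not always enough; inconclusive means inhibition over the cutoff but images rejected on review; inactive means inhibition not above the cutoff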
# Insulin prom up = MIN6 insulin promoter up-regulation; MIN6 insulin promoter-GFP reporter, high-content imaging; stronger effect = higher value; z-score at 5 µM; hit rate 0.3% among 190,000; AID 1625;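 active means z-score above 3 at 5 µM with at least 500 cells counted in the well; inconclusive means wells under 500 cells, flagged as cytotoxic or low count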
# HSV augment = HSV replication enhancement | HSV replication augmentation in cells, fold increase | maximum fold increase | hit rate 0.005% among 220,000 | AID 1956; in the data active means maximum fold increase above about 1.5; inconclusive means no clear call, values can overlap the other calls; tested in PC3 cells
# ROMK hit retest = retested hit modulating human ROMK potassium channel. ROMK thallium flux, fluorescence ratio; stronger effect = lower value. hit rate 54% among 3,000. shares compounds with ROMK mod. normalized thallium flux (F/F0 slope) at 10 µM. AID 1917;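 active means Flux at 10 µM at least 3 SD below or above vehicle control mean in one or both replicates; inconclusive means no clear call, values can overlap the other calls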
# The depositor's hits bear a star; i = inactive; ? = inconclusive; . = not tested or not shown.
SMILES,ROMK mod,TbHK1 inh,Insulin prom inh,Insulin prom up,HSV augment,ROMK hit retest
Cc1nc(SCC(=O)N(C)Cc2ccco2)c2c(C)c(C)sc2n1,.,-4.7,.,-1.38,i,0.0716
COc1ccc(Nc2nc(N3CCCCC3)c3ccccc3n2)cc1,.,5.4,-10.0,-1.86,i,.
CC(=O)Nc1ccc(Sc2ncccc2C(=O)Nc2ccc(F)cc2)cn1,-0.153,-0.2,.,-0.33,i,.
Cc1n[nH]c(=O)n1-c1cccc(C(F)(F)F)c1,.,2.7,-3.6,.,i,0.0762
CCN(CC)CC(O)COc1ccccc1C(=O)CCc1ccccc1 (stereo not given),-0.904,5.9,.,-0.49,i,.
Cc1ccc(-n2cccn2)c(CN2CCC(CO)(CCc3ccccc3)CC2)c1,-3.29*,10.2,.,-1.05,i,0.061*
CN(C)CCNC(=O)/C(=C/c1ccc(-c2cccc([N+](=O)[O-])c2)o1)NC(=O)c1ccccc1,-4.47*,-38.2,44.7,0.13,i,0.0528*
Cc1ccc(S(=O)(=O)Nc2ccccc2C(=O)Nc2nc(-c3ccc(F)cc3)cs2)cc1,.,22.5,5.1,-0.65,i,0.0571*
COCCNC(=O)c1ccc(-c2csc(C)n2)cc1,0.407,-1.0,53.3,-0.78,i,.
Cn1cc([C@@H]2C[C@H]3CN(C4CCCC4)C(=O)[C@]34CCCN24)c(-c2ccccc2)n1,-0.615,1.6,58.3,-0.26,i,.
CCOCCCNC(=O)/C(C#N)=C/c1cc(C)c(O)c(C)c1,1.51,-7.3,.,0.65,i,.
CCCCCCn1c(CN2CCC(C)CC2)nc2c1c(=O)n(C)c(=O)n2C,.,-0.8,28.6,-0.81,i,.
Cc1ccc(N2CC(=O)N(NC(=O)c3sc4nc(C)cc(C)c4c3N)CC2=O)cc1,0.00599,-16.9,.,-0.1,i,.
O=S(=O)(/N=C(/Nc1cccc2ccccc12)c1ccccc1)c1cccs1,.,-4.6,10.0,-0.05,i,0.0604*
C[c-]1[c-](C)[c-](C)[c-](C)[c-]1C.[Fe].c1cc2nccc(N3CCCC3)[c-]2c1 (stereo not given),.,-26.3,.,-0.18,i,0.048*
O=Cc1s/c(=N\S(=O)(=O)c2ccccc2)n(CCCCl)c1Cl,-6.13*,-17.1,.,-0.16,i,0.0426*
COc1ccc(C(=O)NCc2nnc(SCC(=O)Nc3ccccc3OC)n2C)cc1,-0.403,-2.6,.,-0.92,i,.
CCC1CCCCN1Cc1ccc(N)cc1 (stereo not given),0.86,-5.4,29.4,.,i,.
Cc1c(CCCN)c2ccccc2n1Cc1ccccc1,-2.89*,10.6,-25.0,.,i,0.0497*
CCOc1c(Cl)cc(C(=O)Nc2ccccc2C(=O)O)cc1Cl,-3.62*,12.6,-14.3,0.7,i,0.0544*
C=CC[n+]1c(-c2ccc(Cl)cc2Cl)csc1Nc1ccc(NC(C)=O)cc1,2.54*,-2.4,.,-0.68,i,0.0787
CC1(C)CC(=O)C2=C(C1)OC1OC(=O)CC21C (stereo not given),1.39*,-2.1,.,0.09,i,0.0908
COCc1cc(C)nc(SCC[N+](C)(C)CC(=O)Nc2cccc(C(F)(F)F)c2)c1C#N,-2.58*,12.2,-13.3,2.42,i,0.0591*
Cc1ccc(CCN2C(=O)CCC2(C)C(=O)NC2CCCC2)cc1 (stereo not given),1.03,0.8,-15.0,0.2,.,0.0721
CCOCCCNC(=O)c1ccc2c(c1)OCO2,.,5.3,-279.2,1.12,i,.
SMILES,ROMK mod,TbHK1 inh,Insulin prom inh,Insulin prom up,HSV augment,ROMK hit retest
CCOC(=O)C1=c2s/c(=C\c3cccnc3)c(=O)n2C(N)=C(C(=O)OC)C1c1cccnc1 (stereo not given),0.455,-30.8,-2.9,-0.83,i,.
Cc1nnc(N2C(=O)c3cccc4cccc(c34)C2=O)s1,-0.361,-36.4,9.4,0.36,i,.
O=C(Nc1ccccc1)n1ccc(-c2ccc(-n3ccnc3)cc2)n1,-0.0571,-0.8,17.1,0.39,i,.
Cc1ccc2c(c1)C(=O)C(=O)N2CCCOc1ccccc1,3.58*,6.6,-33.3,.,i,0.0744
CCC(C(=O)O)N1C(=O)/C(=C/C(C)=C/c2ccccc2)SC1=S (stereo not given),.,-6.5,.,-1.31,i,.
CC(Nc1ccc(Cl)c(Cl)c1)C(=O)NN (stereo not given),.,-6.7,.,-0.1,i,.
CCOC(=O)N1CCN(S(=O)(=O)c2ccc3c(c2)SC(C)C(=O)N3)CC1 (stereo not given),.,2.9,-9.4,.,.,0.0674*
CCCc1cnc(N2CCN(S(C)(=O)=O)CC2)nc1,.,-1.5,.,-1.8,i,.
COC(=O)c1ccc(OC(=O)c2ccc(OC)c(OC)c2)c(OC)c1,-3.89*,4.2,-18.2,0.18,i,0.0796
COC(=O)/C=C1/SC(=NC(=O)c2ccccc2)NC1=O,.,-46.9,.,0.61,i,.
CC(C)CC(C(=O)NC(C)(C)C)N(Cc1cccs1)C(=O)c1snc(C(N)=O)c1N (stereo not given),-0.22,-5.2,-190.9,-0.24,i,.
O=C(C1=C[C@@H](c2ccccc2)C[C@@H](OCc2ccc(CO)cc2)O1)N1CCCCCCC1,.,-12.4,.,-0.71,.,.
CCOc1ccc(OCC(=O)Nc2ccc(OC)cc2[N+](=O)[O-])cc1,0.288,-4.5,.,0.45,i,.
O=P(c1ccccc1)(c1ccccc1)C(O)c1ccco1 (stereo not given),2.24*,0.3,37.8,0.01,i,0.084
CC(C)(C)N(NC(=O)Nc1ccc(Cl)c(Cl)c1)C(=O)c1ccccc1,.,-0.1,23.3,-0.52,i,0.0774
COC(=O)CSc1nnc(-c2ccc(NS(=O)(=O)c3ccccc3)cc2)o1,-3.54*,-18.0,.,0.55,i,0.056*
Cc1cccn2c(CN(C)CC3Cc4ccccc4O3)c(C(=O)N3CCCCC3)nc12 (stereo not given),-0.293,-2.5,.,0.24,i,.
CC1=NN(C(=O)c2ccccc2Cl)C(O)(c2cccnc2)C1 (stereo not given),0.246,-0.5,50.0,0.74,i,?
Nc1ccc2c(c1)Oc1ccccc1C=C2,-3.17*,-16.6,-123.8,1.4,i,0.0703
Cc1ccc(-c2csc(/C(C#N)=C(\O)CCl)n2)cc1,-3.32*,-8.2,-7.1,0.13,i,?
CCn1c(=O)cc(SCC(=O)NCc2ccco2)c2ccccc21,3.52*,-3.6,.,-0.71,i,0.0854
COc1cccc(NC(=O)CCNC(=O)c2ccccc2Cl)c1,1.05,-2.5,.,-0.05,i,.
CC1CCC/C(=N\NC(=O)Nc2ccccc2)C1 (stereo not given),.,0.0,25.0,0.46,i,.
Cc1cccc(CN2CCN(c3ccccn3)CC2)c1,.,-0.6,18.9,.,i,.
Cc1c([N+](=O)[O-])cc(S(=O)(=O)Nc2ccncc2)cc1[N+](=O)[O-],-4.19*,-9.3,.,0.01,i,0.0787
SMILES,ROMK mod,TbHK1 inh,Insulin prom inh,Insulin prom up,HSV augment,ROMK hit retest
O=C(CCN1C(=O)C2CCCCC2C1=O)Nc1ccc(F)c(F)c1F (stereo not given),-0.348,7.1,.,1.21,i,.
COc1cc(C(=O)N/N=C/c2sccc2C)cc(OC)c1OC,5.09*,-48.7,-233.3,-0.87,i,?
CCC1CCCCN1C(=O)COc1c(Br)cc(Br)c2cccnc12 (stereo not given),-4.06*,-7.6,.,-1.01,i,0.0595*
O=C(CCC1CCCN(C(=O)c2ccc3c(c2)OCO3)C1)N1CCN(c2ccccn2)CC1 (stereo not given),0.774,-1.0,.,0.12,i,.
N=C(N)SCc1cn(-c2ccccc2)nc1-c1ccc(Br)cc1,-2.13*,17.4,.,-0.06,i,0.0548*
Cc1ccc(/C=C2/N=C(c3ccccc3)NNC2=O)cc1,.,-0.1,.,-0.19,i,.
CCOc1ccc2[nH]c(=O)c(CN(Cc3ccco3)C(CC)c3nnnn3Cc3ccccc3)cc2c1 (stereo not given),.,-1.3,.,.,i,0.0743

# Assay outcomes deposited in PubChem by several laboratories.
